# Screening data as filed in PubChem BioAssay.
# AI-2 QS modul = modulators of Vibrio harveyi AI-2 quorum sensing system; Vibrio harveyi JMH597 AI-2 luminescence/OD600 ratio, 9 h; hits give low values; strain lacks LuxN and CqsS sensors; 0 = neutral-control median; activity change, % at 7.5 µM; hit rate 0.4% among 300,000; in the data active means activity change below about -75%, passing the limit was not always enough;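 further: luminescence divided by OD600 gain over 9 h not by final OD600 alone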
# FXN GAA850 act = activators of GAA850 frataxin (FXN) promoter; HEK293 lucGAA850 FXN promoter luciferase reporter, 24 h; percent of 10 µM SAHA response; activation, % at 6 µM; hit rate 0.56% among 360,000; AID 540364;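 active means activation above the average of all compounds screened plus 3 SD, cutoff fixed separately per campaign, cut at about 7.5% in these data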;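 further: 0% = DMSO wells and 100% = 10 µM SAHA wells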
# HSP90 inh = blocks HSP90-mediated luciferase refolding in reticulocyte lysate; Rabbit reticulocyte lysate, luciferase refolding luminescence, 3 h; inhibition, % at 5.6 µM; hit rate 0.91% among 290,000;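 active means inhibition above the screen-wide mean plus 3 SD, computed separately per campaign, cut at about 16% in these data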;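 further: 0% = DMSO wells and 100% = 60 µM geldanamycin wells; inhibitors lower the luminescence because luciferase stays unfolded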
# SMARCA2 act = SMARCA2 function activation, primary screen. MG213 cells, MMTV-luciferase reporter, dexamethasone, overnight. activation, % at 9.1 µM. hit rate 1% among 370,000. AID 652017; in the data active means activation above about 7.8%;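 further: 0% = vehicle wells and 100% = reference activator wells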
# HSF1 inhib = HSF1 inhibition; hit rate 0.77% among 300,000; NIH3T3-HGL HSE-luciferase, MG132-induced, luminescence 8 h; hits give low values; AID 2098; activity change, negative = inhibition, % at 7.5 µM (by protocol);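 active means more than half of replicate wells show activity change below -50%, luminescence cut by over half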;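 further: luciferase reports HSF-1 transcriptional activity via heat shock element; 0% = median of DMSO wells and -100% = zero luminescence signal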
# PG9 binder = binds the HIV-1 gp120 antibody PG9; TR-FRET gp120-PG9 antibody binding; inhibition, % at 6.7 µM; hit rate 0.43% among 360,000; in the data active means inhibition above about 8.5%
# GAA30 FXN cntr = counter-screen for GAA850 frataxin promoter activators: GAA30 promoter activation; activation, % at 6 µM; shares compounds with FXN GAA850 act; HEK293 lucGAA30 FXN promoter luciferase, 24 h; DMSO = 0%, 5 µM ipriflavone = 100%; AID 588350; hit rate 66% among 1,900;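 active means mean activation above the mean of solvent-only control wells plus 3 SD, cut at about 22% in these data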;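 further: counterscreen of GAA850 promoter hits where activity marks nonselective or luminescence artifacts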
# FXN GAA850 conf = GAA850 FXN promoter activation confirmation; shares compounds with FXN GAA850 act; hit rate 86% among 1,900; AID 588351; activation, % at 6 µM; HEK293 lucGAA850 FXN promoter luciferase reporter, 24 h; 100% = activation by SAHA;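 active means mean activation above a set limit taken from the primary screen, cut at about 8% in these data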;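 further: 0% = DMSO wells and 100% = 10 µM SAHA wells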
# An asterisk follows results filed as active; . = no result shown. Most compounds without a hit are left out; they make up all but 3.4% or so of the library.
SMILES,AI-2 QS modul,FXN GAA850 act,HSP90 inh,SMARCA2 act,HSF1 inhib,PG9 binder,GAA30 FXN cntr,FXN GAA850 conf
COc1ccc(C(=O)NCc2ccc(-c3nc4ccccc4s3)cc2)cc1,25,-2,0,1,24,-1,.,.
C=C1CCN([C@@H](CC(C)C)C(=O)Nc2ccc(OC)cc2)S(=O)(=O)c2ccccc21,41,14*,.,0,4,-1,22*,11*
CC1(Cc2ccccc2OC(F)(F)F)C(=O)Nc2ccc(-c3ccsc3)cc21 (stereo not drawn),.,9.6*,.,-4,.,-2,-2,3
Cc1c(Nc2cc(N3CCOCC3)c3nonc3c2[N+](=O)[O-])c(=O)n(-c2ccccc2)n1C,22,.,-2,.,-6,.,.,.
COc1cc2c(cc1OC)/C(=C/C(=O)c1ccccc1F)NCC2,27,8.3*,1,-1,12,0,17,12*
COc1ccc2nc(SC(C(=O)c3ccccc3)c3ccccc3)nc(C)c2c1 (stereo not drawn),22,11*,-1,1,-10,-1,20,19*
COc1ccc(N/C(=C\C(=O)c2ccccc2)c2ccccc2)cc1OC,.,.,.,-1,.,0,.,.
O=C(OCc1cn(Cc2ccc(F)c(F)c2)nn1)N1CCOCC1,.,.,.,-3,.,.,.,.
CCOC(=O)/C=C/COc1ccccc1[N+](=O)[O-],19,8.3*,-4,2,30,-1,89*,27*
CCn1c(C)nc2cc(C(=O)N/N=C/c3ccccc3C)ccc21,24,13*,-4,4,10,-2,93*,36*
COc1ccccc1NC(=O)c1sc2ncn(CC(=O)Nc3ccccc3)c(=O)c2c1C,24,13*,2,-3,-4,1,-4,0
Cc1cc2c(c(=O)o1)[C@@]1(C(=O)N(C)c3cccc(Br)c31)C1=C(CCCC1=O)O2,.,.,.,-8,.,0,.,.
Cc1ccc(Nc2nc(-c3sc(NC(=O)c4ccco4)nc3C)cs2)cc1,52,0,11,1,0,-4,.,.
O=C(O)c1ccc(-c2nc(-c3ccc(Cl)cc3Cl)cs2)cc1,12,8.2*,3,4,16,-1,113*,44*
Cc1nn(CC(=O)Nc2ccc3c(c2)oc2ccccc23)c(=O)c2ccccc12,-39,0,3,-1,2,3,.,.
O=C(C=Cc1ccccn1)c1ccccc1O,.,8.5*,.,3,.,-1,-40,26*
Cn1c(=O)[nH]c(=O)c2c1nc(Br)n2CCCc1ccccc1,27,.,0,.,2,.,.,.
CCOC(=O)/C(=N\Nc1ccc(Cl)cc1)c1csc(Nc2ccccc2)n1,7,8.0*,6,-2,-12,-2,34*,24*
CCCCN1C(=O)/C(=C/C=C2\Oc3ccccc3N2CC)SC1=S,35,3,-3,-5,4,1,.,.
CC1CCCN(c2nc3ccsc3c(=O)s2)C1 (stereo not drawn),23,11*,3,4,22,1,82*,35*
CC(=NNC(=S)N(Cc1ccccn1)Cc1ccccn1)c1cnccn1,.,12*,.,-4,.,2,-116,-33
CCN(C[C@H]1N[C@@](CC)(C(=O)OC)[C@H]2C(=O)N(Cc3ccccc3)C(=O)[C@@H]12)S(=O)(=O)c1ccc(OC(F)(F)F)cc1,.,11*,.,2,.,2,21,10*
COc1ccc2c(c1)[C@@]1(NCCc3c1[nH]c1ccc(OC)cc31)C(=O)N2C,.,.,.,-3,.,.,.,.
Cc1nc2cc(-c3ccc(F)cc3)[nH]n2c(=O)c1C,10,5,10,2,19,0,.,.
Cc1c(C(=O)Nc2ccncc2)sc2nc(-c3ccc(F)cc3)cn12,7,15*,-3,5,8,-1,46*,25*
SMILES,AI-2 QS modul,FXN GAA850 act,HSP90 inh,SMARCA2 act,HSF1 inhib,PG9 binder,GAA30 FXN cntr,FXN GAA850 conf
CSc1ccc(C#N)cc1NC(=O)c1ccccc1,17,2,0,1,0,-3,.,.
CCOC(=O)/C=C/c1cnn(-c2ccccc2)c1,-1,4,0,6,10,2,.,.
O=C(CNc1cccc2ccccc12)N/N=C/C(Br)=C/c1ccccc1,12,13*,5,-2,.,-5,-19,2
CCOC(=O)c1sc(NC(=O)CSc2nc3c(cc2C#N)CCCCC3)c(C#N)c1C,15,0,-1,-1,-5,0,.,.
CCN(CC)S(=O)(=O)c1ccc(Nc2nc3ccccc3n3nnnc23)cc1,13,7.8*,4,4,13,-1,90*,36*
COc1ccc2cc3cc(C(=O)N4CCCCC4C)oc3nc2c1 (stereo not drawn),21,8.0*,-2,4,-2,0,122*,38*
CCC(O)(CC)C(=O)NN(C(=O)Nc1csc2c1CCCC2)c1ccccc1,7,9.4*,7,2,-4,-2,7,3
COC(=O)CC#C[C@H](C)[C@@H](NS(=O)(=O)c1ccc(C)cc1)C1CCCCC1,.,.,.,-1,.,1,.,.
COC(=O)[C@]12C[C@H](CC(=O)NCc3ccc(OC)c(OC)c3)C(=O)N(Cc3ccc4c(c3)OCO4)C1=C[C@H](C(C)C)O[C@@H]2C1CC1,.,.,.,1,.,.,.,.
O=C(c1ccc(C23CC4CC(CC(C4)C2)C3)o1)N1CCOCC1,-17,9.7*,-1,0,4,-2,34*,22*
O=C(NC(NC(=O)c1ccccc1)c1cccc([N+](=O)[O-])c1)c1ccccc1,-2,-1,-2,-4,-2,1,.,.
CCN(C[C@H]1N[C@@](CC)(C(=O)OC)[C@H]2C(=O)N(Cc3ccccc3)C(=O)[C@@H]12)S(=O)(=O)c1ccc(C)cc1,.,10*,.,-2,.,0,11,8.1*
COc1ccc(C(CC(=O)c2ccc(C)cc2)Sc2ccccc2N)cc1 (stereo not drawn),.,3,.,4,.,2,.,.
Cc1cccc(-c2cnc(C(O)c3ccc(-c4ccccc4)cc3)[nH]2)c1 (stereo not drawn),.,0,.,-2,.,0,.,.
COc1cc(C(=O)Oc2c(CN3CCOCC3)cc(Cl)c3cccnc23)cc(OC)c1OC,15,18*,0,.,-23,.,-27,24*
CCOC(=O)[C@]12CCCC3=C1N(CCC3)C(=O)[C@@H](CC(=O)N1CCOCC1)C2,.,.,.,0,.,.,.,.
COC(=O)/C=C/C(=O)Nc1cccnc1,-71,-3,0,3,10,-1,.,.
O=C(Nc1ccccc1O)c1ccc(NS(=O)(=O)c2cccc3cccnc23)cc1,11,20*,0,1,-17,2,56*,73*
